# Most compounds without a hit are left out; they make up all but 3% or so of the library.
# SNCA viab count – reduces viability of HEK-293 SNCA reporter cells. HEK-293-SNCA-luc viability, GF-AFC fluorescence, 24 h. Potency, µM (top dose mostly 57.1 µM), without a hit: at the highest dose activity change, negative = cytotoxicity, usual class: cytotoxic. hit rate 0.12% among 150,000;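 note: potency is the fitted concentration of half-maximal effect; 0% = DMSO-treated cells and -100% = medium-only wells without cells; nearly all actives have a fitted effect of over 30% in size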
#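 Cytotoxicity counterscreen: after 24 h compound treatment of genome-edited SNCA-luciferase HEK-293 cells, live-cell protease substrate GF-AFC read by fluorescence after 30 min; activity scaled between DMSO (0%) and medium-only (-100%), curves Hill-fitted.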
# IP6K1 inh – blocks human inositol hexakisphosphate kinase 1; Q92551; IP6K1 kinase, ADP-Glo luminescence, 2 h; active compounds read low; activity change, % (series mostly up to about 58 µM); hit rate 0.81% among 140,000; AID 1645851; in the data active = activity change below about -25%; note: % is set by controls: 0 for no effect and ±100 for the full control effect
#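 ADP-Glo luminescence measures ADP made by human IP6K1 during a 2 h RT reaction with ATP/IP6 (mix at 1.3 mM/130 uM); top library doses 57.5 and 19.1 uM final.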
# KDM5B inh – inhibitors of human KDM5B histone demethylase; Q9UGL1; hit rate 2.6% among 220,000; KDM5B demethylase, FDH-coupled NADH fluorescence (FDH is formaldehyde dehydrogenase); Potency, µM (titrated, usually from 57.7 µM), hits mostly inhibitors; note: potency is the fitted concentration of half-maximal effect; 0% is about no effect; nearly all actives have a fitted effect of over 70% in size
#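 Measured: NADH fluorescence change, 30 min, RT. System: KDM5BΔAP 200 nM final, H3K4me3 peptide, α-KG, Fe(II), ascorbate, NAD⁺ plus FDH, pH 7.5 HEPES. Compounds: titrated, 10 min pre-incubation with enzyme.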
# SNCA expr inhib – SNCA gene expression inhibition | HEK-293 SNCA-luciferase knock-in, luminescence, 24 h | Potency, µM (titrated, usually from 57.2 µM), for inactives: at the top dose activity change, negative = inhibition, most hits filed as inhibitors | hit rate 0.17% among 140,000 | AID 1671194;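 note: potency is the fitted concentration of half-maximal effect; plate controls were DMSO cells for no effect and cell-free wells for full effect; nearly all actives have a fitted effect of over 45% in size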
# An asterisk follows results filed as active; i = inactive; ? = inconclusive; · = no result given; [ ] = remark or other dose. Unless noted, calls come from the whole dose curve; as a rule, active = well fitted curve in the direction sought with a large enough effect; inconclusive = small, poorly fitted or top-dose-only effect, or another doubt; inactive = no such curve, though single readings can be large; an effect the other way counts as inactive or inconclusive.
SMILES,SNCA viab count,IP6K1 inh,KDM5B inh,SNCA expr inhib
Cc1nc2cnccn2c1C(=O)NCc1cccc(C(F)(F)F)c1,·,4,·,·
COc1ccc(NS(=O)(=O)c2ccc(OCC(=O)Nc3ccc4c(c3)OCO4)c(C)c2)cc1,·,·,i,·
COc1ccc(F)cc1-c1ccc(C(=O)O)cc1,0%[87.6 µM],-11,100µM*,-12%[87.6 µM]
COc1ccc(CNC(=O)C2CCN(c3nccc(Nc4ccccc4Cl)n3)CC2)cc1,-7%,-6,·,-6%
Cc1nn2c(c1-c1ccccc1Oc1ccccc1)N(Cc1ccc(C(=O)O)s1)CCC2,?,8,?,13µM*
O=C1NCc2ccccc2CC12CCCN2CC1CCCCC1 (stereo not given),-1%,-2,i,17%
CC(C)Nc1cc(-c2c[nH]c(C(=O)N[C@H](CO)c3cccc(Cl)c3)c2)c(Cl)cn1,-22%,-19,·,?
COc1ccc2nc([C@H]3CCN(Cc4ccncc4)C3)[nH]c2c1,3%[87.6 µM],-9,35µM*,21%[87.6 µM]
Cc1cc2c(-c3cccc(OC(C)C)c3)nc(-c3c(C)noc3C)cc2[nH]1,?,-19,16µM*,-2%[87.6 µM]
COCC(=O)Nc1ccc(-c2noc([C@@H]3CCCN3Cc3ccc(OC(F)(F)F)cc3)n2)cn1,-9%,13,i,7%
O=C(O)Cn1ccc2cc(OCc3cccc(-c4ccccc4O)c3)cnc21,4%[87.6 µM],-14,?,-4%[87.6 µM]
CNC(=O)[C@@H]1CN(C(=O)c2ccc3cc[nH]c3c2)C[C@H]1C1CCN(C)CC1,2%[12.5 µM],-3,20µM*,-15%
Cc1ccc(C)c(-c2cc3c(=O)n(CCNC(=O)c4ccccc4F)ccn3n2)c1,-9%,-7,i,?
COc1ccccc1-n1cc(-c2ccnc(N3CCCN(C(C)=O)CC3)n2)cn1,-29%,21,32µM*,7%
COCCN[C@@H]1C[C@@H]2c3[nH]c4ccccc4c3C[C@@H](C(=O)OC)N2[C@H](c2ccc(C(C)C)cc2)C1,2%,-12,?,-3%
Cc1ccc(-c2ccc3nnc(CNC(=O)C4CCCCC4)n3n2)cc1,9%,48,?,-3%
Cc1nn(CC(=O)O)c(=O)c2nc(-c3ccccc3)sc12,4%,-13,32µM*,3%
C/C=C(\C)C(=O)O[C@H]1C=C(CO)C(=O)[C@H](OC(C)=O)[C@H]1C(C)C,?,1,·,·
CC(=O)N1C[C@@H]2CCCN3CCC[C@@H]([C@H]23)[C@H]1CCCC(=O)NCCN1CCCCC1,17%,-7,22µM*,-8%
Cn1cnc2cc(-c3cccc4[nH]ncc34)cc(C(=O)NCc3cccnc3)c21,-7%[87.6 µM],-3,40µM*,-5%[87.6 µM]
CNc1nc(N2C[C@H]3CN(CCO)C[C@@]3(C(=O)O)C2)nc2c1CCC2,3%,2,?,-10%
COc1nc2nc(CC3CC3)n(C)c2cc1-c1ccnc(C)c1,-5%[87.6 µM],9,40µM*,14%[87.6 µM]
CC(C)NC(=O)N[C@H]1CCN2C(=O)c3cc(-c4cccc(C(F)(F)F)c4)ccc3NC(=O)[C@H]12,2%,16,?,-18%
Oc1ccc(C=Cc2cc(O)cc(O)c2)cc1,-5%,·,·,12µM*
COc1cc(F)ccc1-c1ccnc2nc(C3CCC3)nn12,11%,-10,28µM*,-20%
SMILES,SNCA viab count,IP6K1 inh,KDM5B inh,SNCA expr inhib
Fc1ccc2cnc(N3CCC(N[C@H]4C[C@@H]5OCC[C@H]45)CC3)nc2c1,-1%,44,25µM*,99%
O=C(NCCc1ccc(Cl)cc1)c1nc(-c2ccc(Cl)cc2)c2ccccn12,11%,12,25µM*,1%
CSCC(=O)N[C@H]1CCN2C(=O)c3cc(/C=C/c4ccccc4)ccc3NC(=O)[C@H]12,-5%[87.6 µM],3,16µM*,15%[87.6 µM]
CCCC(=O)NCc1cc2c(nc1OC)CN(C1CCCC1)C2=O,2%,-1,i,5%
CN(Cc1ccccc1)C(=O)CCNc1c(-c2cccc(F)c2)nc2cnccn12,?,22,25µM*,30%
O=C(N[C@H](C1CCNCC1)C1CC(O)C1)c1ccc2nccnc2c1 (stereo not given in full),7%,2,?,-19%
CN(Cc1ccco1)C(=O)c1ccc(-c2ccc(N3CCCCCC3)nc2)cc1,-7%,-6,28µM*,31%
CC(C)n1cc2cc(C(=O)NCc3ccccn3)sc2c1,9%,-5,25µM*,-12%
COc1ccc(F)cc1-c1ccc(CN2CCCCC2C(=O)NCc2ccc(C(F)(F)F)cc2)cc1 (stereo not given),·,8,·,·
Cc1cccc(NC(=O)/C(C#N)=C/c2cc(C(C)(C)C)c(O)c(C(C)(C)C)c2)c1C,·,·,i,·
COCC1CCN(C(=O)[C@@H]2CN(c3cnccn3)C[C@H]2COC)CC1,-15%,5,25µM*,5%
COc1ccc(-c2nc(C)nc3c2CCN(Cc2cccc4ccccc24)CC3)cc1,-17%,6,?,-9%
Cc1nn(-c2ccccc2)c2c1C(C)N(C1CCN(C(=O)c3ccc(F)cc3)CC1)C2=O (stereo not given),·,-12,·,·
CC(C)CNC(=O)N1CCC(Nc2cccnc2)C1 (stereo not given),3%,7,?,1%
O=C(O)c1ccnc(-c2ccnc(NCCN3CCCCC3=O)n2)c1,4%,44,22µM*,-22%
COC(=O)[C@@H]1Cc2ncn(Cc3ccc(Cl)cc3)c2CN1CCCc1ccccc1,?,-16,35µM*,?
c1cncc(-c2cc3c(cn2)CN(Cc2ccncc2)CCN3)c1,-3%[87.6 µM],-2,?,10%[87.6 µM]
Cc1ccc(-c2nnc(SCc3cccc(C#N)c3)o2)cc1,-6%,-3,i,14%
Cc1nc(NCCCNC2CCCCC2)c2cnn(C)c2n1,·,·,i,·
O=C(NCc1cccc(F)c1)c1nc2c(o1)CCN(Cc1cc(F)ccc1F)CC2,-2%[87.6 µM],24,32µM*,-3%[87.6 µM]
CCOC(=O)[C@@H]1[C@@H](O)C(=O)N(C)C12CCN(C(=O)OC)CC2,·,-4,·,·
COc1ccc(OC)c(NC(=O)CSc2c3c(nc4ccccc24)CCCC3)c1,?,-13,i,22µM*
Nc1ncccc1CNC(=O)[C@H]1CCC[C@H](O)C1,3%,18,25µM*,8%
O=C(Cn1ccn2nc(-c3ccc(F)cc3)c(CO)c2c1=O)Nc1ccc(Cl)cc1F,3%,0,32µM*,-2%
O=C(NCc1cccs1)c1ccc2c(c1)n(Cc1cccc(F)c1)c(=O)c1ccnn12,-16%,-9,28µM*,-20%
COc1cccc(-c2ccc(C(=O)NCCNC(=O)c3ccccn3)cc2)c1,·,-12,·,·
COC(=O)c1ccccc1S(=O)(=O)N1CCC(C(=O)NCc2ccccn2)CC1,·,·,i,·
